Assay results: ChEMBL document CHEMBL3988442, “University of Dundee, Small-Polar-MMV Screening Library” (2021)

Key:
[1] = target: T1, Aspartate--tRNA(Asp/Asn) ligase (Mycobacterium tuberculosis (strain ATCC 25618 / H37Rv)) (UniProt P9WFW3); assay: Assay for Asp RNA synthetase-1 from Mycobacterium tuberculosis; type: functional; set-up: scale not given: direction of the effect not stated beside the values; settings: 30 µM; also: in the data most compounds retested in dose-response had high values
T1 sequence (whole entry): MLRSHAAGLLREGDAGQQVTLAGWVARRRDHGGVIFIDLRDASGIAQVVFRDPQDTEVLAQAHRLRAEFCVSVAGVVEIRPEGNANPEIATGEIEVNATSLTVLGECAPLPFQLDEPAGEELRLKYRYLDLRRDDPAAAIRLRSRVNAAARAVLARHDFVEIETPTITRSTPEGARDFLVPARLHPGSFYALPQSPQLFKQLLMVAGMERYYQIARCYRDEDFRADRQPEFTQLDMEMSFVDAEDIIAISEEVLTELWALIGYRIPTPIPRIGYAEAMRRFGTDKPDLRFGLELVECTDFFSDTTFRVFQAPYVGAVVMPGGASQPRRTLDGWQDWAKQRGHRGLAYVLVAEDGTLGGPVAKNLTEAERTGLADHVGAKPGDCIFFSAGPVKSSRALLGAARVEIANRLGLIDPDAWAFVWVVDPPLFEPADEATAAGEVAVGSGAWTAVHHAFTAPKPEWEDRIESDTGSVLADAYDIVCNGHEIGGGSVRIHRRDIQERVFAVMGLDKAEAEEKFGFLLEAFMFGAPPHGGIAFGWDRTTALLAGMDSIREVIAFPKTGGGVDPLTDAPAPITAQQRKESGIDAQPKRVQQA

[2] = target: Shiga toxin 2 (Escherichia coli O157:H7) (UniProt P09385+P09386); assay: E. coli 0.157:H7 Shiga Toxin SOP - stx2 screening assay; type: functional; set-up: scale not given: direction of the effect not stated beside the values; settings: 30 µM

Structure (SMILES): Clc1snnc1CN1CCOC(CNc2cccnn2)C1 (centres undefined)
- Percent Effect [1]: -1.85%
- Percent Effect [2]: -5.91%

Structure (SMILES): Cc1cc(C)nc(Nc2cccc(C3CCCN(C)C3)n2)n1 (centres undefined)
- Percent Effect [1]: -3.29%
- Percent Effect [2]: 1.38%

Structure (SMILES): c1nc2c(c(C3CC3)n1)CCN(Cc1ccc3c(c1)OCO3)CC2
- Percent Effect [1]: -2.19%
- Percent Effect [2]: -20.6%

Structure (SMILES): CCn1ncc2c1CCCC2NCc1ccc(OC)c(C)c1 (centres undefined)
- Percent Effect [1]: -4.46%
- Percent Effect [2]: -11.4%

Structure (SMILES): COc1cccc2c1ccn2CCC(=O)N1CCCC(C(=O)O)C1 (centres undefined)
- Percent Effect [1]: 6.53%
- Percent Effect [2]: -30.4%

Structure (SMILES): O=C(Cn1cc(I)cn1)N1CCc2ccccc2C1
- Percent Effect [1]: 2.67%
- Percent Effect [2]: -31%

Structure (SMILES): CCc1ncc2c(n1)CN(CC(=O)Nc1nnc(C)s1)CC2
- Percent Effect [1]: 4.25%
- Percent Effect [2]: -18.6%

Structure (SMILES): CC(NC(=O)c1nc(=O)[nH][nH]1)c1ccc(OCC2CC2)c(F)c1 (centres undefined)
- Percent Effect [1]: -2.07%
- Percent Effect [2]: 5.49%

Structure (SMILES): Cc1cc(CN2CCOC(CN(C)c3cccnn3)C2)no1 (centres undefined)
- Percent Effect [1]: -2.36%
- Percent Effect [2]: 18.5%

Structure (SMILES): CN(C)CC(=O)N1CCOCC2(C1)CN(c1ccccc1)C(=O)CO2 (centres undefined)
- Percent Effect [1]: 3.93%
- Percent Effect [2]: -23.2%

Structure (SMILES): CC(O)CN1CCN(C(=O)c2cn(-c3ccccc3Cl)nn2)CC1 (centres undefined)
- Percent Effect [1]: 3.29%
- Percent Effect [2]: -10.2%

Structure (SMILES): Cc1ccn(-c2ccc(C(=O)N3CCCC(C(N)=O)C3)cc2)n1 (centres undefined)
- Percent Effect [1]: -3.4%
- Percent Effect [2]: 8.96%

Structure (SMILES): O=C(COc1cccc(Br)c1)N1CCOCC1c1ncon1 (centres undefined)
- Percent Effect [1]: -0.929%
- Percent Effect [2]: 9.16%

Structure (SMILES): COc1cc(C2CC(=O)Oc3cc(C)[nH]c(=O)c32)ccc1OC(F)F (centres undefined)
- Percent Effect [1]: -4.59%
- Percent Effect [2]: -43.6%

Structure (SMILES): CC(C)c1nc(CC(=O)N2CCCC(n3cncn3)C2)cs1 (centres undefined)
- Percent Effect [1]: -4.06%
- Percent Effect [2]: -31%

Structure (SMILES): Cc1nc(CNC(=O)NCC(O)c2ccc(F)c(F)c2)cs1 (centres undefined)
- Percent Effect [1]: -2.91%
- Percent Effect [2]: 4.89%

Structure (SMILES): COc1cc(CNc2cnn(C)c2)cc2c1OCCO2
- Percent Effect [1]: -1.79%
- Percent Effect [2]: 7.95%
